# Assay outcomes: PubChem BioAssay, NMMLSC
# Bead autofluor: compound fluorescence in toxin protease inhibitor counterscreen; fluorescence intensity (test concentration not listed); compound autofluorescence counterscreen, microsphere flow cytometry; stronger effect = higher value; AID 624483; actives 3.1% (n = 360,000); in the data active = fluorescence intensity above about 16000; inconclusive = no clear call, values can overlap the other calls
# BoNT F protease: BoNT/F light chain protease inhibitors, primary screen, biochemical, flow cytometry, MLPCN library; Botulinum neurotoxin type F light chain protease (Clostridium botulinum); Multiplex microsphere protease cleavage assay; inhibition, % at 10 µM; actives 0.22% (n = 360,000); in the data active = inhibition above about 35%, passing the limit was not always enough; inconclusive = no clear call, values can overlap the other calls; note: plate controls were buffer without enzyme for full effect and enzyme alone for no effect
# Anthrax LF inh2: Bacillus anthracis LF protease inhibitors, primary screen, biochemical, multiplex microsphere, MLPCN library | Lethal factor (Bacillus anthracis), P15917 | multiplex microsphere protease cleavage assay | inhibition, % at 10 µM | actives 0.12% (n = 360,000) | AID 588501, 2011; note: plate controls were buffer without enzyme for full effect and enzyme alone for no effect
# BoNT A protease: BoNT/A light chain protease inhibitors, primary screen, biochemical, flow cytometry, MLPCN library | inhibition, % at 10 µM | Botulinum neurotoxin type A light chain protease (Clostridium botulinum A str. ATCC 3502) | multiplex microsphere protease substrate cleavage | actives 0.17% (n = 360,000) | AID 588499, 2011; note: plate controls were buffer without enzyme for full effect and enzyme alone for no effect
# * hit, by the source's call; u = inconclusive. A selection: hits, their analogues and other compounds. The true share with any hit is near 3.5%. Cut-off read from the data, not from the text of the source, unless noted: active = inhibition above about 30%; inconclusive = no clear call, values can overlap the other calls; inactive = below that.
SMILES,Bead autofluor,BoNT F protease,Anthrax LF inh2,BoNT A protease
CCN1CCN(S(=O)(=O)c2ccc(C(C)(C)C)cc2)CC1,3940,-24,0,-2
COc1cc(NC(=O)CSc2ncccc2C(=O)OC(C)C)cc(OC)c1,23173*,-3,0,-2
O=C(Nc1ccc(Cl)cc1)N1CCC(c2nc(-c3ccc(F)cc3)no2)CC1,24171*,-4,-2,-2
COCCOCCOCCC(=O)NC1CC2CCC1(C)C2(C)C (stereo not given),21940*,0,-12,2
CC(C)Sc1nc(C(F)(F)F)cc(=O)n1-c1ccccc1,20162*,-1,1,u
COC(=O)[C@H](C)NC(=O)NCc1ccco1,20251*,1,1,1
O=[N+]([O-])c1cccc(CN(CCO)Cc2ccccc2)c1,16829*,-5,-1,-1
CCc1nnc(NC(=O)c2ccc(Br)o2)s1,4476,-3,-8,-3
COc1ccc(C(=O)C[N+]2(C)CCOCC2)cc1,3259,46*,-52,-5
Cc1cc(=O)oc2cc(OCC3CC(c4ccc(N(C)C)cc4)=NO3)ccc12 (stereo not given),3293,9,4,1
Cc1cc(C)c2nc3sc(C(=O)N4CCOCC4)c(N)c3cc2c1,5284,2,1,3
CSc1ccccc1C(=O)NCCOc1ccccc1C,3993,-3,2,0
CN1CCc2ccccc2C1C1CCNCC1 (stereo not given),24213*,-9,-1,-5
Cc1nc(SCC(=O)Nc2ccc3c(c2)OCCO3)c2oc3ccccc3c2n1,20676*,0,1,0
CCN(C(=O)COC(=O)CC1CCCCC1)c1c(N)n(Cc2ccccc2)c(=O)[nH]c1=O,3856,6,13,2
COc1ccc(NC(=O)CSc2nc3ccccc3c3nc4ccccc4n23)cc1,2453,-17,-1,-1
COc1cc(OC)c(/C=N/NC(=O)c2ccncc2)c(OC)c1,4611,u,-19,-8
CC(C)N(Cc1nc(-c2ccccc2)no1)C(=O)c1ccc(Cl)cc1,4289,-7,-5,0
CC1CCN(S(=O)(=O)c2ccc(NC(=O)CSc3nnnn3C)cc2)CC1,23542*,-1,2,-1
COc1ccc(C2N(S(=O)(=O)c3ccccc3)CCN2S(=O)(=O)c2ccc(C)cc2)cc1 (stereo not given),17266*,14,-19,14
CCCCn1c(O)c(C(C)=NCc2ccc(F)cc2)c(=O)[nH]c1=O,23819*,-4,-1,-1
Cc1cc(Cl)ccc1NC(=O)CN1C(=O)C(=O)N(C2CCCC2)C1=O,2941,-1,-6,0
CC(=O)Nc1ccc(S(=O)(=O)Nc2nnc(C(C)C)s2)cc1,16628*,-3,-2,0
O=C(NCc1ccc2c(c1)OCO2)c1ccc(Cl)c(S(=O)(=O)N2CCOCC2)c1,23645*,-2,0,1
Cc1ccccc1N1C(=O)C2ON(c3ccccc3)C(c3cccnc3)C2C1=O (stereo not given),5262,-5,1,0
SMILES,Bead autofluor,BoNT F protease,Anthrax LF inh2,BoNT A protease
COc1ccccc1-c1csc(C(O)(c2ccccc2)C(F)(F)F)n1 (stereo not given),2901,1,-2,0
COc1cc(SC)ccc1C(=O)NCCNC(=O)c1nonc1N,2943,-13,-1,-1
CC(C)N1C(=O)NC2NC(=O)N(C(C)C)C21 (stereo not given),6007,0,-2,0
O=C(Nc1ccc(C(F)(F)F)cc1)C1CCCCN1S(=O)(=O)c1ccccc1 (stereo not given),4032,-10,-3,-1
O=C(NC1CCCCCCC1)C1CCN(c2nc3ccccc3o2)CC1,17616*,-6,-3,-4
CCc1c(C)nc(SCC(=O)Nc2c(C)n(C)n(-c3ccccc3)c2=O)[nH]c1=O,21804*,5,0,4
COc1ccc(C(=O)NNC(=O)C2(C)CC2(Br)Br)cc1 (stereo not given),5626,9,-4,1
O=C(c1cn(-c2ccccc2)nc1-c1cccnc1)N1CCN(S(=O)(=O)c2cccc(F)c2)CC1,6894,-11,0,-2
CCOc1ncccc1C(=O)Nc1c(C)n(C)n(-c2ccccc2)c1=O,5935,-2,-4,-2
O=C(NCCN1CCOCC1)c1noc2c1CCc1ccccc1-2,23180*,-2,0,-3
CCOC(=O)C1CCN(C(=O)c2ccc3c(c2)OCCO3)CC1,4181,-4,3,0
COc1ccc(/C=C2\SC(=O)N(CC(=O)Nc3ccc(F)cc3)C2=O)cc1O,3644,15,-4,0
CCNC(=O)C1(C)CCCN(Cc2cc(-c3ccccc3)n(C)n2)C1 (stereo not given),3722,-10,-1,-1
Cc1nnc(NC(=O)CSc2ncnc3scc(-c4ccccc4)c23)s1,21836*,4,-2,u
Nc1nnc(SCC(=O)N2CCN(Cc3ccccc3)CC2)s1,16406*,0,2,u
COc1ccc(C2CC(c3ccccc3)Nc3nc(N)nn32)cc1 (stereo not given),10689,1,-9,-2
CCC(=O)Nc1sc2c(c1C#N)CCCCC2,3113,-3,-4,0
COCCCn1c(C)nnc1-c1cnn(-c2ccccc2)c1N,4032,-1,-3,-1
Cc1ccc(NC(=O)CSCC(=O)N2CCCc3ccccc32)cc1,u,-4,2,4
CCN1CCC2(CC1)NC(CO)(CO)CO2,2750,0,0,0
CCCC(=O)N(Cc1cc2cc(OC)ccc2[nH]c1=O)c1ccccc1OC,3091,0,-12,0
CCOC(=O)c1sc(=S)n(-c2ccc(OC)cc2)c1C,4085,u,-13,-2
CN(C)C(Cc1ccccc1)C(=O)c1ccc(-c2ccccc2)cc1 (stereo not given),16369*,-6,-2,u
Cc1noc(C)c1C(=O)N1CCC(Cc2ccccc2)CC1,22708*,1,1,u
CN1OC[C@@H]2CN(Cc3ccccc3)[C@H](c3ccc(N4CCCCC4)cc3)C[C@@H]21,12789,-6,-22,-7
COc1cccc(CNC(=O)C2CCN(S(=O)(=O)N3CCCCC3)CC2)c1,21716*,-2,-2,-5
O=C1CC(N2C(=O)/C(=C/C=C/c3ccccc3)SC2=S)C(=O)N1c1ccccc1 (stereo not given),2114,21,35*,64*
